To fix the notation:
T1: RBFOX1 RRM (Homo sapiens, UniProt Q9NWB1 109-208)
T1 sequence: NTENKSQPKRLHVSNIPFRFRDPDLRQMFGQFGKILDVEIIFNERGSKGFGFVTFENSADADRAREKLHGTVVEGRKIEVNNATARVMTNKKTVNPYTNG

B1: AAAUAAA (DNA:RNA)
RNA: GGGAGACCGGAAUUCAGAUUGUCCAAAUAAAUUAAAUCCCGUCGUAGCCACCA
DNA 1: CAATCTGAATTCCGGTCTCCC
DNA 2: TGGTGGCTACGACGGGATT
B2: AAAGAGU (DNA:RNA)
RNA: B1 RNA with U28G, A30G, A31U
DNA 1: CAATCTGAATTCCGGTCTCCC
DNA 2: TGGTGGCTACGACGGGATT
B3: AGUGGCG (DNA:RNA)
RNA: B1 RNA with A26G, A27U, U28G, A29G, A30C, A31G
DNA 1: CAATCTGAATTCCGGTCTCCC
DNA 2: TGGTGGCTACGACGGGATT
B4: CUCUGUC (DNA:RNA)
RNA: B1 RNA with A25C, A26U, A27C, A29G, A30U, A31C
DNA 1: CAATCTGAATTCCGGTCTCCC
DNA 2: TGGTGGCTACGACGGGATT
B5: GUGCGCC (DNA:RNA)
RNA: GGGAGACCGGAAUUCAGAUUGUCCGUGCGCCUUAAAUCCCGUCGUAGCCACCA
DNA 1: CAATCTGAATTCCGGTCTCCC
DNA 2: TGGTGGCTACGACGGGATT
B6: CUUACGG (DNA:RNA)
RNA: B5 RNA with G25C, G27U, C28A, G29C, C30G, C31G
DNA 1: CAATCTGAATTCCGGTCTCCC
DNA 2: TGGTGGCTACGACGGGATT
B7: UGGUUGC (DNA:RNA)
RNA: B5 RNA with G25U, U26G, C28U, G29U, C30G
DNA 1: CAATCTGAATTCCGGTCTCCC
DNA 2: TGGTGGCTACGACGGGATT
B8: CUGGGGU (DNA:RNA)
RNA: B5 RNA with G25C, C28G, C30G, C31U
DNA 1: CAATCTGAATTCCGGTCTCCC
DNA 2: TGGTGGCTACGACGGGATT
B9: UGGGGUU (DNA:RNA)
RNA: B5 RNA with G25U, U26G, C28G, C30U, C31U
DNA 1: CAATCTGAATTCCGGTCTCCC
DNA 2: TGGTGGCTACGACGGGATT
B10: UGGUUGG (DNA:RNA)
RNA: B1 RNA with A25U, A26G, A27G, A29U, A30G, A31G
DNA 1: CAATCTGAATTCCGGTCTCCC
DNA 2: TGGTGGCTACGACGGGATT
B11: UGGGGGU (DNA:RNA)
RNA: B5 RNA with G25U, U26G, C28G, C30G, C31U
DNA 1: CAATCTGAATTCCGGTCTCCC
DNA 2: TGGTGGCTACGACGGGATT
B12: CGGUUGC (DNA:RNA)
RNA: B5 RNA with G25C, U26G, C28U, G29U, C30G
DNA 1: CAATCTGAATTCCGGTCTCCC
DNA 2: TGGTGGCTACGACGGGATT
B13: UCAAACU (DNA:RNA)
RNA: B1 RNA with A25U, A26C, U28A, A30C, A31U
DNA 1: CAATCTGAATTCCGGTCTCCC
DNA 2: TGGTGGCTACGACGGGATT
B14: AUUAGUA (DNA:RNA)
RNA: B1 RNA with A26U, A27U, U28A, A29G, A30U
DNA 1: CAATCTGAATTCCGGTCTCCC
DNA 2: TGGTGGCTACGACGGGATT
B15: CGGAAGU (DNA:RNA)
RNA: B1 RNA with A25C, A26G, A27G, U28A, A30G, A31U
DNA 1: CAATCTGAATTCCGGTCTCCC
DNA 2: TGGTGGCTACGACGGGATT
B16: UCUUCCA (DNA:RNA)
RNA: B1 RNA with A25U, A26C, A27U, A29C, A30C
DNA 1: CAATCTGAATTCCGGTCTCCC
DNA 2: TGGTGGCTACGACGGGATT
B17: GCUGCUU (DNA:RNA)
RNA: B5 RNA with U26C, G27U, C28G, G29C, C30U, C31U
DNA 1: CAATCTGAATTCCGGTCTCCC
DNA 2: TGGTGGCTACGACGGGATT
B18: GCCCCUG (DNA:RNA)
RNA: B5 RNA with U26C, G27C, G29C, C30U, C31G
DNA 1: CAATCTGAATTCCGGTCTCCC
DNA 2: TGGTGGCTACGACGGGATT
B19: GCCCGCU (DNA:RNA)
RNA: B5 RNA with U26C, G27C, C31U
DNA 1: CAATCTGAATTCCGGTCTCCC
DNA 2: TGGTGGCTACGACGGGATT
B20: GCCUGUC (DNA:RNA)
RNA: B5 RNA with U26C, G27C, C28U, C30U
DNA 1: CAATCTGAATTCCGGTCTCCC
DNA 2: TGGTGGCTACGACGGGATT
B21: GCUUGCC (DNA:RNA)
RNA: B5 RNA with U26C, G27U, C28U
DNA 1: CAATCTGAATTCCGGTCTCCC
DNA 2: TGGTGGCTACGACGGGATT
B22: GCCUGUG (DNA:RNA)
RNA: B5 RNA with U26C, G27C, C28U, C30U, C31G
DNA 1: CAATCTGAATTCCGGTCTCCC
DNA 2: TGGTGGCTACGACGGGATT
B23: GCCUGCU (DNA:RNA)
RNA: B5 RNA with U26C, G27C, C28U, C31U
DNA 1: CAATCTGAATTCCGGTCTCCC
DNA 2: TGGTGGCTACGACGGGATT
B24: CGCCUUG (DNA:RNA)
RNA: B5 RNA with G25C, U26G, G27C, G29U, C30U, C31G
DNA 1: CAATCTGAATTCCGGTCTCCC
DNA 2: TGGTGGCTACGACGGGATT
B25: CGCCUGC (DNA:RNA)
RNA: B5 RNA with G25C, U26G, G27C, G29U, C30G
DNA 1: CAATCTGAATTCCGGTCTCCC
DNA 2: TGGTGGCTACGACGGGATT
B26: GCCCUGC (DNA:RNA)
RNA: B5 RNA with U26C, G27C, G29U, C30G
DNA 1: CAATCTGAATTCCGGTCTCCC
DNA 2: TGGTGGCTACGACGGGATT
B27: GCCUUGC (DNA:RNA)
RNA: B5 RNA with U26C, G27C, C28U, G29U, C30G
DNA 1: CAATCTGAATTCCGGTCTCCC
DNA 2: TGGTGGCTACGACGGGATT
B28: CCGCCUG (DNA:RNA)
RNA: B5 RNA with G25C, U26C, G29C, C30U, C31G
DNA 1: CAATCTGAATTCCGGTCTCCC
DNA 2: TGGTGGCTACGACGGGATT

The source of these data is paper PMC9911399, “Two distinct binding modes provide the RNA-binding protein RbFox with extraordinary sequence specificity”.

Substitutions are numbered along the chain they refer to; changes in the protein carry UniProt numbers. Over roughly 16,000 sequences, “ka relative to ugcaugu” has its median near 0.0091; the highest 2% begin near 0.032. This excerpt belongs to a sample that is enriched for the highest values.

This assay deals with T1, RBFOX1 RRM. The experiment in a line: EMSA; HiTS-Eq, 1 nM pool, 10 min; buffer printed only for the single-RNA assays: 10 mM Tris pH 7.5, 150 mM NaCl, 3.4 mM EDTA, 0.001% NP-40, 30 C. The settings on record: tags: His6 N-terminal (pET28a); label: 5' 32P. The method, boiled down:
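These values rest on relative association constants, computed from read-count changes of each RNA species versus the control reaction and normalised to the cognate motif. Reads came from free RNA recovered by 8% native PAGE after purified RbFox RRM (wild type or mutant) at increasing concentrations was equilibrated for 10 min in 50 µL with 1 nM of a 5′-radiolabelled pool with 7 randomized nucleotides and DNA-annealed flanks.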
In general terms: Mobility shift assays separate free from complexed probe on a gel.
As to B1, the binding signal was 0.000652 KA relative to UGCAUGU.

Take B2: the binding signal was 0.00527 KA relative to UGCAUGU.

For the molecule B3, the binding signal is 0.0184 KA relative to UGCAUGU.

In the case of B4, the binding signal was 0.00978 KA relative to UGCAUGU.

Take B5: the binding signal was 0.0184 KA relative to UGCAUGU.

Consider B6, for which the binding signal is 0.00764 KA relative to UGCAUGU.

For B7, the binding signal was 0.0455 KA relative to UGCAUGU.

Consider B8, for which the binding signal was 0.018 KA relative to UGCAUGU.

In the case of B9, the binding signal is 0.036 KA relative to UGCAUGU.

Consider B10, for which the binding signal was 0.0294 KA relative to UGCAUGU.

As to B11, the binding signal is 0.0229 KA relative to UGCAUGU.

B12: the binding signal was 0.0256 KA relative to UGCAUGU.

Turning to B13, the binding signal was 0.00177 KA relative to UGCAUGU.

Turning to B14, the binding signal is 0.00672 KA relative to UGCAUGU.

Take B15: the binding signal is 0.0236 KA relative to UGCAUGU.

Turning to B16, the binding signal is 0.00385 KA relative to UGCAUGU.

Take B17: the binding signal was 0.0216 KA relative to UGCAUGU.

Turning to B18, the binding signal is 0.016 KA relative to UGCAUGU.

In the case of B19, the binding signal was 0.0168 KA relative to UGCAUGU.

On to B20, for which the binding signal is 0.0275 KA relative to UGCAUGU.

With B21, the binding signal was 0.0307 KA relative to UGCAUGU.

With B22, the binding signal is 0.034 KA relative to UGCAUGU.

For B23, the binding signal is 0.0359 KA relative to UGCAUGU.

Regarding B24, the binding signal is 0.0242 KA relative to UGCAUGU.

On to B25, for which the binding signal was 0.0343 KA relative to UGCAUGU.

As for B26, the binding signal is 0.0133 KA relative to UGCAUGU.

Consider B27, for which the binding signal was 0.0319 KA relative to UGCAUGU.

Regarding B28, the binding signal is 0.0178 KA relative to UGCAUGU.
